# According to paper PMC4081100, “A DNA-binding-site landscape and regulatory network analysis for NAC transcription factors in Arabidopsis thaliana”:
# Legend:
# Experiment in all cases: universal protein binding microarray (PBM); transcription factors of Arabidopsis thaliana; high values mean tight binding
# Settings in all cases: protein: recombinant; tags: GST; chain copies: 2; dsDNA, one strand shown
# GST-ANAC092(1-176) = target: T1, GST-ANAC092(1-176) (Arabidopsis thaliana, UniProt Q9FKA0 1-176)
# T1 sequence: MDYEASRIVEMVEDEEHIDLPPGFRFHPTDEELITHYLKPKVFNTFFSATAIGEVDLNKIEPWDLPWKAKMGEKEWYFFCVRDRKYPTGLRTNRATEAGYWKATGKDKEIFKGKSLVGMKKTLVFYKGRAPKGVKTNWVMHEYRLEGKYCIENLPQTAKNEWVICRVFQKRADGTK
# Summary of the method: (§1)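 Binding is expressed as the normalised enrichment score (E-score). Proteins carrying a GST tag, whether NAC-domain, full-length or DNA-binding-domain forms, were induced in cells, and zinc acetate was added for zinc-finger proteins. After purification on glutathione–Sepharose 4B and quantification by A280 or anti-GST western blot, each was applied in duplicate at 200 to 500 nM final to custom all-10-mer Agilent 4 × 180K arrays made double-stranded by primer extension. Gapped and ungapped 8-mers were scored.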
# GST-NTL6(1-168) = GST-NTL6(1-168) (Arabidopsis thaliana, UniProt Q9SCK6 1-168)
# Summary of the method: as §1
# GST-ANAC019 NAC domain = target: T2, GST-ANAC019 NAC domain (Arabidopsis thaliana, UniProt Q9C932 14-162)
# T2 sequence: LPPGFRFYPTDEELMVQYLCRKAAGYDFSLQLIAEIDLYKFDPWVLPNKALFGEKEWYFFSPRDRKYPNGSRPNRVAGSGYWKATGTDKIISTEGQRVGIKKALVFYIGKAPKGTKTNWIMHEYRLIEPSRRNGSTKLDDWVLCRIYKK
# Summary of the method: as §1
# GST-ANAC055(1-171) = target: T3, GST-ANAC055(1-171) (Arabidopsis thaliana, UniProt Q9LDY8 1-171)
# T3 sequence: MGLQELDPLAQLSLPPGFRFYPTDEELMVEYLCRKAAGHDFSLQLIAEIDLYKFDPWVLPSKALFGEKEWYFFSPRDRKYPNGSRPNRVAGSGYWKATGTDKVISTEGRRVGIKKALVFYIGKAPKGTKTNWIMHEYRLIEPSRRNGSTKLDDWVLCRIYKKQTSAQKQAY
# Summary of the method: as §1
# GST-ATAF1 NAC domain = target: T4, GST-ATAF1 NAC domain (Arabidopsis thaliana, UniProt Q39013 7-158)
# T4 sequence: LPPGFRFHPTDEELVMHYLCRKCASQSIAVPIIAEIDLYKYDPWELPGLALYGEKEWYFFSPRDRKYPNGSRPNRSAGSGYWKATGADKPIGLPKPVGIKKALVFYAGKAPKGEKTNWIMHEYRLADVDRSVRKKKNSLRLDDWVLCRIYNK
# Summary of the method: as §1
# [1] = target: T5, GST-ANAC092(1-285) full length (Arabidopsis thaliana, UniProt Q9FKA0 1-285)
# T5 sequence: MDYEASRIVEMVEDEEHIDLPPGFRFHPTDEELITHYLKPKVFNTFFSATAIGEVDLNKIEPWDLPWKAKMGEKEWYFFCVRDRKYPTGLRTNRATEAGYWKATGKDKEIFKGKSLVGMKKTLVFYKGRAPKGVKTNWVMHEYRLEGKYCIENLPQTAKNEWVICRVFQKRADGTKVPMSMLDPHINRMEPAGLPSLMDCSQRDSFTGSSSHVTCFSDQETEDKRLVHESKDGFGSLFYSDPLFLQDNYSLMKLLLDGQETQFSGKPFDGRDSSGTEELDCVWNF
# Summary of the method: as §1
# GST-NST2(1-184) = target: T6, GST-NST2(1-184) (Arabidopsis thaliana, UniProt Q9M274 1-184)
# T6 sequence: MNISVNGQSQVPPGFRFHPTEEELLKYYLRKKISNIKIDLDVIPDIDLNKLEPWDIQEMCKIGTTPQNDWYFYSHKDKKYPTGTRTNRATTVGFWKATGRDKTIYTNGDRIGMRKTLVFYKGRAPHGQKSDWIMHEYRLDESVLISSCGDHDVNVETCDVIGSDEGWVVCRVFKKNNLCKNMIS
# Summary of the method: as §1
# GST-NTL8 NAC domain = target: T7, GST-NTL8 NAC domain (Arabidopsis thaliana, UniProt Q9XIN7 14-156)
# T7 sequence: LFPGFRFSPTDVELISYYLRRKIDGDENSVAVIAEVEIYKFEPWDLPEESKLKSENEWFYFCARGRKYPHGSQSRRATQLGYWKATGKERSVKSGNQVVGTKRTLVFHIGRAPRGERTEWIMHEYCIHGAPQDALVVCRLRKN
# Summary of the method: as §1
# GST-SND1(1-203) = target: T8, GST-SND1(1-203) (Arabidopsis thaliana, UniProt Q9LPI7 1-203)
# T8 sequence: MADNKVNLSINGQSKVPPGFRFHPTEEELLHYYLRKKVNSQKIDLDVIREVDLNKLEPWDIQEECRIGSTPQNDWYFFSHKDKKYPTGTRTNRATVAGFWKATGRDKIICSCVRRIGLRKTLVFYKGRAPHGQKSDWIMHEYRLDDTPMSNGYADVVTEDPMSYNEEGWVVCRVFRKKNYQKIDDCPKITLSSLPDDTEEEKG
# Summary of the method: as §1
# GST-VND3 NAC domain = target: T9, GST-VND3 NAC domain (Arabidopsis thaliana, UniProt Q9FH59 12-162)
# T9 sequence: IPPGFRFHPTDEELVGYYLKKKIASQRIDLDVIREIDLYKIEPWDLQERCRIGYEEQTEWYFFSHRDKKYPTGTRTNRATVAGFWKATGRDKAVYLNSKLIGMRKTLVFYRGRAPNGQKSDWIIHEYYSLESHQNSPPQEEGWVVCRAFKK
# Summary of the method: as §1
# GST-VND7 NAC domain = target: T10, GST-VND7 NAC domain (Arabidopsis thaliana, UniProt Q9C8W9 9-158)
# T10 sequence: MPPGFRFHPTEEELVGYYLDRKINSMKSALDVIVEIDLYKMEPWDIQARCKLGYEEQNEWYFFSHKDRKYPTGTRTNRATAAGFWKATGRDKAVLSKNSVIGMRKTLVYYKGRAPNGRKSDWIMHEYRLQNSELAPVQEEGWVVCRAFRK
# Summary of the method: as §1
# GST-NAP(1-166) = target: T11, GST-NAP(1-166) (Arabidopsis thaliana, UniProt O49255 1-166)
# T11 sequence: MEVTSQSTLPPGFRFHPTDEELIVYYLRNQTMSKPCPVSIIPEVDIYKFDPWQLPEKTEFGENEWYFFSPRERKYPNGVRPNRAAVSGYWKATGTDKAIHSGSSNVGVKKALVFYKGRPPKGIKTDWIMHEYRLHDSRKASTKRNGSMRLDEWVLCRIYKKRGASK
# Summary of the method: as §1
# Chain of GST-NTL6(1-168) (Q9SCK6 1-168): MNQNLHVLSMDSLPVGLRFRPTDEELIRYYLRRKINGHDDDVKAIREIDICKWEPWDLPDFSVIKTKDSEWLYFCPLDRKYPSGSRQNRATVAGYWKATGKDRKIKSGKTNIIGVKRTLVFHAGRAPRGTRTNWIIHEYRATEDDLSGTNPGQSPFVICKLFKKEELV
Sequence,binding signal (GST-ANAC092(1-176)),binding signal (GST-NTL6(1-168)),binding signal (GST-ANAC019 NAC domain),binding signal (GST-ANAC055(1-171)),binding signal (GST-ATAF1 NAC domain),binding signal [1],binding signal (GST-NST2(1-184)),binding signal (GST-NTL8 NAC domain),binding signal (GST-SND1(1-203)),binding signal (GST-VND3 NAC domain),binding signal (GST-VND7 NAC domain),binding signal (GST-NAP(1-166))
GTTAAGTA,0.119 E-score,0.45 E-score,0.171 E-score,0.0947 E-score,0.218 E-score,0.123 E-score,0.148 E-score,0.228 E-score,0.202 E-score,0.245 E-score,0.0716 E-score,
GAGGAAAA,0.152 E-score,0.188 E-score,,,0.1 E-score,0.152 E-score,,0.402 E-score,0.142 E-score,0.12 E-score,0.114 E-score,
TACCTTAA,0.193 E-score,0.42 E-score,,0.0879 E-score,0.131 E-score,0.26 E-score,0.149 E-score,0.298 E-score,0.291 E-score,0.16 E-score,0.0949 E-score,
ACGTTAAC,0.421 E-score,,0.257 E-score,0.228 E-score,0.227 E-score,0.438 E-score,0.27 E-score,,0.412 E-score,0.209 E-score,0.207 E-score,0.218 E-score
GCGTACGC,0.402 E-score,,0.287 E-score,0.265 E-score,0.16 E-score,0.418 E-score,0.251 E-score,,0.288 E-score,0.0861 E-score,0.346 E-score,0.226 E-score
CGACACGC,0.316 E-score,,0.246 E-score,0.131 E-score,0.188 E-score,0.403 E-score,,,0.134 E-score,0.138 E-score,0.198 E-score,0.194 E-score
AGCGTGTC,0.398 E-score,,0.206 E-score,0.174 E-score,0.165 E-score,0.432 E-score,0.107 E-score,,0.131 E-score,0.156 E-score,0.208 E-score,0.0924 E-score
TCACGGCA,0.398 E-score,,0.473 E-score,0.438 E-score,0.385 E-score,0.429 E-score,0.177 E-score,,0.16 E-score,0.45 E-score,0.456 E-score,0.344 E-score
AAAGCAAC,0.268 E-score,0.0839 E-score,,0.0548 E-score,,0.373 E-score,0.277 E-score,0.0929 E-score,0.401 E-score,0.0501 E-score,0.145 E-score,
ACGTACGC,0.212 E-score,,0.202 E-score,0.16 E-score,0.26 E-score,0.402 E-score,0.193 E-score,,0.253 E-score,0.252 E-score,0.209 E-score,0.274 E-score
GCACGGCA,0.449 E-score,,0.472 E-score,0.448 E-score,0.361 E-score,0.461 E-score,0.164 E-score,,0.107 E-score,0.408 E-score,0.461 E-score,0.41 E-score
TGGCGTAA,0.44 E-score,,0.0928 E-score,0.127 E-score,0.16 E-score,0.439 E-score,0.346 E-score,,0.482 E-score,0.191 E-score,0.246 E-score,0.101 E-score
ATGCGTGC,0.429 E-score,,0.276 E-score,0.217 E-score,0.21 E-score,0.452 E-score,0.221 E-score,,0.292 E-score,0.191 E-score,0.138 E-score,0.273 E-score
AAGGGAAA,0.195 E-score,0.166 E-score,,,0.166 E-score,0.0848 E-score,,0.476 E-score,0.117 E-score,0.0609 E-score,0.0885 E-score,
ACGTCATC,0.418 E-score,,0.288 E-score,0.285 E-score,0.291 E-score,0.449 E-score,0.214 E-score,,0.411 E-score,0.327 E-score,0.273 E-score,0.343 E-score
ACACGCGA,0.461 E-score,0.125 E-score,,,,0.478 E-score,0.212 E-score,,0.309 E-score,0.0551 E-score,0.124 E-score,0.147 E-score
AACACGCA,0.469 E-score,,0.415 E-score,0.345 E-score,0.315 E-score,0.477 E-score,0.263 E-score,,0.335 E-score,0.346 E-score,0.34 E-score,0.386 E-score
CACGCCAC,0.481 E-score,,0.33 E-score,0.268 E-score,0.293 E-score,0.488 E-score,0.298 E-score,,0.386 E-score,0.168 E-score,0.271 E-score,0.292 E-score
ATTACGCA,0.35 E-score,,0.168 E-score,0.276 E-score,0.206 E-score,0.37 E-score,0.292 E-score,,0.431 E-score,0.265 E-score,0.253 E-score,0.282 E-score
ATACGGCA,0.419 E-score,,0.361 E-score,0.353 E-score,0.365 E-score,0.433 E-score,0.0642 E-score,,0.228 E-score,0.414 E-score,0.44 E-score,0.411 E-score
GTGGCGTA,0.439 E-score,,0.148 E-score,0.144 E-score,0.235 E-score,0.459 E-score,0.3 E-score,,0.471 E-score,0.138 E-score,0.0712 E-score,0.0567 E-score
ACACGTAT,0.289 E-score,,0.406 E-score,0.342 E-score,0.312 E-score,0.369 E-score,0.19 E-score,,0.139 E-score,0.38 E-score,0.381 E-score,0.387 E-score
CGTACACG,0.337 E-score,,0.221 E-score,0.287 E-score,0.278 E-score,0.403 E-score,0.0623 E-score,,0.0837 E-score,0.317 E-score,0.3 E-score,0.288 E-score
ACACGTTA,0.482 E-score,,0.165 E-score,0.3 E-score,0.35 E-score,0.485 E-score,0.358 E-score,,0.413 E-score,0.277 E-score,0.237 E-score,0.222 E-score
ATGCCGTG,0.417 E-score,,0.453 E-score,0.418 E-score,0.35 E-score,0.443 E-score,,,0.111 E-score,0.399 E-score,0.447 E-score,0.397 E-score
AGAGGAAA,0.115 E-score,0.126 E-score,,,0.0666 E-score,0.0695 E-score,,0.45 E-score,0.144 E-score,0.0951 E-score,0.0583 E-score,
GCAAGAAA,0.295 E-score,0.306 E-score,,0.0836 E-score,0.189 E-score,0.401 E-score,0.201 E-score,0.229 E-score,0.307 E-score,0.12 E-score,0.0827 E-score,
ACGGCACC,0.406 E-score,,0.425 E-score,0.358 E-score,0.375 E-score,0.452 E-score,0.0937 E-score,,0.237 E-score,0.318 E-score,0.333 E-score,0.381 E-score
GCGTGTGA,0.374 E-score,,0.191 E-score,0.23 E-score,0.226 E-score,0.419 E-score,0.189 E-score,,0.17 E-score,0.14 E-score,0.0819 E-score,0.145 E-score
GCGTGTAC,0.403 E-score,,0.19 E-score,0.196 E-score,0.19 E-score,0.434 E-score,0.195 E-score,,0.191 E-score,0.197 E-score,0.193 E-score,0.261 E-score
